The list is not random: actives were taken first. Their share in the collection is about 3.2%.
IL2 activator = activators of IL-2 | IL-2 activation reporter assay, cell-based qHTS; stimulated with anti-CD3/CD4/CD28 beads; in transgenic mouse T cells | activation, % (series mostly up to about 46 µM) | hit rate 0.065% among 360,000 | AID 652025; in the data active means activation above about 50%; inconclusive means mostly about 30% to 49%; further: 0% is about no effect
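Quantitative HTS in unstimulated transgenic mouse T cells, with memory T cells as non-tolerant control and PMA/ionomycin as tolerance-bypass control. Compound pretreatment lasted 60 minutes before 18 h bead stimulation; EGFP/DsRed fluorescence read.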
A549 viability = counter-screen for Nrf2 inhibitors: cytotoxicity in A549 cells. A549 ARE-Fluc cells, CellTiter-Fluor viability, 18-24 h. Potency, µM (titrated, usually from 46 µM), for inactives: top-dose activity change, negative = cytotoxicity, most hits filed as inhibitors. hit rate 0.16% among 390,000; further: potency means the concentration at half of the fitted maximal effect; on the % scale 0 is the no-effect control and ±100 the full control effect
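A549 ARE_Fluc cells in 5% FBS OPTI-MEM were exposed to compounds in concentration-response for 18-24 h at 37 deg C. Viability was read by CellTiter-Fluor fluorescence (Ex 405/Em 525) after 30 min, before the luciferase read.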
Nrf2 block = blocks Nrf2 signaling; Potency, µM (highest dose often 46 µM), inactives show top-dose activity change, negative = inhibition, hits mostly inhibitors; A549 ARE-Fluc reporter, luciferase luminescence, 18-24 h; hit rate 2.1% among 360,000; AID 504444; further: potency means the concentration at half of the fitted maximal effect; on the % scale 0 is the no-effect control and ±100 the full control effect; nearly all actives have a fitted effect of over 60% in size
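Reporter: ARE-Fluc in A549. Exposure: 18-24 h, 37 °C, 5% CO2, 5% FBS OPTI-MEM. Readouts: fluorescent cytotoxicity (CellTiter-Fluor), then luminescent Nrf2 signal after BugLite.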
BRCA1 expr up = BRCA1 expression activation. MCF7-BRCA1-FFLuc reporter, luminescence, 48 h; response scale: scaled: vehicle 0%, 10 µM genistein 100%. hit rate 1.1% among 380,000. Potency, µM (doses to about 46.1 µM), for inactives: at the top dose activation, hits mostly activators. AID 624202; further: potency means the concentration at half of the fitted maximal effect; nearly all actives have a fitted effect of over 80% in size
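First, MCF7-BRCA1-FFLuc cells (2000/well) attach for 2 h; next, compounds are pin-added and incubated 48 h at 37 °C; finally, luciferase reagent is added and luminescence read after 15 min.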
Nrf2 activator = activators of Nrf2 (ARE) signaling; AREc32 ARE-luciferase reporter (MCF7-derived line), luminescence, 24 h; Potency, µM (doses to about 46.1 µM), for inactives: top-dose activation, hits mostly activators; hit rate 0.31% among 410,000; AID 624171; further: potency means the concentration at half of the fitted maximal effect; % of control where 0% means no effect; nearly all actives have a fitted effect of over 65% in size
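AREc32 cells carrying an ARE-driven firefly luciferase, 1000 cells/well in OPTI-MEM with 5% FBS, dosed after overnight attachment and incubated 24 hr at 37 deg C. Steady-Glo luminescence read after 30 min at RT.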
p53 reactivation = restores transcriptional activity of mutant p53. H1299 p53-A138V BP100-luciferase reporter, luminescence, 24 h. Potency, µM (top dose mostly 92.2 µM), for inactives: at the top dose activity change, positive = activation, usual class: activators. hit rate 0.063% among 320,000. AID 504706; further: potency means the concentration at half of the fitted maximal effect; % of control where 0% means no effect; nearly all actives have a fitted effect of over 45% in size
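H1299 (p53-null), stable ts p53-A138V + BP100-Luc; 1000 cells/well, Opti-MEM/10% FBS; cpd 4 pt, 1:5; 24 h, 37 deg C, 5% CO2; detection reagent 10 min RT; luminescence.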
An asterisk follows results filed as active; ? = inconclusive; · = not tested or not shown; ! = a repeat was not active; [ ] = another dose, or the depositor's remark. Unless noted, the call rests on the fitted dose curve; in most records, active means well fitted curve in the direction sought with a large enough effect; inconclusive means small, poorly fitted or top-dose-only effect, or another doubt; inactive means no such curve, though single readings can be large; an effect the other way counts as inactive or inconclusive.

SMILES	IL2 activator	A549 viability	Nrf2 block	BRCA1 expr up	Nrf2 activator	p53 reactivation
O=C(Nc1ccc(Nc2ccncc2)cc1)c1ccc([N+](=O)[O-])cc1	-2	1%	18µM*	-21%	6%	12%
O=C(CCl)N(Cc1cc(=O)[nH]c2ccccc12)c1ccccc1	-4	-13%	23µM*	-86%	-4%	-17%
CCNc1nc(C#N)nc(Nc2ccccc2)n1	·	-3%	-13%	-45%	·	·
CCOC(=O)C1=C(CN2CCN(c3cc(C)ccc3C)CC2)NC(=O)NC1c1ccccc1 (stereo unspecified)	·	-15%	?	-71%	-1%	·
CCOc1ccccc1NC(=O)C1CCN(S(=O)(=O)c2ccc3[nH]c4c(c3c2)CCCCC4)CC1	·	-4%	-23%	·	-1%	·
CCCCC(=O)OCC(=O)C1(O)Cc2c(O)c3c(c(O)c2C(OC2CC(NC(=O)C(F)(F)F)C(O)C(C)O2)C1)C(=O)c1c(OC)cccc1C3=O (stereo unspecified)	5	?	9.2µM*	-64%	-2%	·
Cc1cc(NC(=O)Nc2nnc(N(C)C3CCCCC3)s2)ccc1Br	·	-11%	26µM*	·	0%	·
Cc1cc(C(=O)N/N=C/c2ccc(C)s2)n[nH]1	3	-1%	?	7.1µM*	0%	?
COc1cc(Br)cc(/C=N/NC(=O)Cc2ccc(C(F)(F)F)cc2[N+](=O)[O-])c1O	-2	?	16µM*	-89%	-2%	?
COc1cccc(NC(=O)Nc2cccs2)c1	0	-6%	17%	13µM*	13%	?
CC1CC=CC2C1C(=O)N(Cc1ccccc1)C2c1ccc(F)c(-c2ccc(N(C)C)cc2)c1 (stereo unspecified)	·	6%	-15%	·	·	·
O=C(Cc1cccs1)NCc1cccc(Cl)c1	-2	4%	?	13µM*	0%	17%
COc1ccc(CCNC2CC(=O)N(CCc3ccccc3)C2=O)cc1 (stereo unspecified)	-1	8%	8%	0%	0%	-7%
CCOC(=O)c1ccc(-n2cnc3c(c2=N)C(c2cccc(OC)c2)c2c(ccc4ccccc24)O3)cc1 (stereo unspecified)	·	-1%	-1%	·	·	·
COc1cc(OC)c2ccc(=O)oc2c1C(CCN1CCCC(C)C1)c1ccc2c(c1)OCO2 (stereo unspecified)	1	16µM*	14%	13%	6%	-3%
C=CCNc1ncnc2c1cnn2-c1cccc(C)c1	-4	-3%	?	2.2µM*	0%	13%
CCCN(CCC)CCNC(=O)c1cc2c(-c3ccc(Cl)cc3)nn(C)c2s1	-4	23µM*	23µM*!	-63%	4%	1%
COc1cccc(C(O)c2nc(-c3cccc(C#N)c3)cs2)c1 (stereo unspecified)	1	·	·	-3%	1%	·
O=[N+]([O-])c1ccc(/C=[N+](\[O-])[C@@H]2CCCC[C@@H]2/[N+]([O-])=C/c2ccc([N+](=O)[O-])o2)o1	-4	21µM*	-4%	-93%	10µM*	-12%
O=C(Nc1ccc(Br)cc1)C1CCN(S(=O)(=O)c2cccc3nsnc23)CC1	·	14%	1%	15%	-1%	·
CCOC(=O)c1ccc(NC(=O)c2ccc3c(c2)CCN3S(=O)(=O)c2ccc(Cl)cc2)cc1	·	3%	?	·	3%	·
COc1ccc(C(=O)Nc2ccc3nc(N4CCOCC4)sc3c2)cc1OC	2	0%	-10%	-24%	0%	10%
CCOc1ccccc1-c1nnc2n1N=C(c1cccc(OC)c1)CS2	·	-2%	11%	·	·	·
Cc1ccc(SCCNC(=O)c2ccc(C)c(S(=O)(=O)Nc3ccccc3C)c2)cc1	-3	-17%	13µM*	-43%	2%	-10%
Cc1nnc(N2CCN(c3ccccc3F)CC2)c2c1nnn2Cc1ccccc1	·	-8%	-7%	·	-1%	·
CCc1ccc(-n2nc(C)c3c(C(=O)Nc4cccc(C(F)(F)F)c4)cc(C)nc32)cc1	·	?	?	·	1%	·
Cc1cccc(CSCc2ccc(C(=O)NC(C)C)o2)c1	1	1%	21µM*	4%	0%	3%

Source: PubChem
